# From ChEMBL document CHEMBL3988442, “University of Dundee, Small-Polar-MMV Screening Library” (2021)
# The whole screen tested about 66,000 compounds, of which about 960 (1.5%) showed an effect of 50% or more. The sample as a whole holds a higher share of strong results than the screen did.
# Test system: Trypanosoma brucei
# Assay: Trypanosoma brucei 72 hour study
# Type: functional, organism-based
# Design: scale not given: in the data most compounds retested in dose-response had high values
Structure (SMILES),"Percent Effect (30 µM, 30.03 µM) [%]","Percent Effect (30.3 µM, […]) [%]"
COCCNCc1cc2c(C)cc(C)cc2n2c(=O)n(C)nc12,,39.03
Cl.c1ccc(CCNc2cccc(C3CCCNC3)n2)cc1 (stereo not drawn),,66.04
CC(O)CN(C)c1cc(C(F)(F)F)nc(-c2cccnc2)n1 (stereo not drawn),14.71,
Cc1nn(-c2ccccc2)c(C)c1CC(=O)NC1CC(=O)N(C)C1 (stereo not drawn),-14.36,
Cc1ccc(C2COCCN2C(=O)c2cccc(N(C)C)c2)o1 (stereo not drawn),50.27,
O=C(C1CCC1)N1C[C@@H]2CC[C@H](C1)N(S(=O)(=O)c1cccnc1)C2,-15.99,
Cc1cc(N2CCC(N(C)C(=O)c3ccccc3F)CC2)nc(C)n1,-12.35,
O=C(O)C(F)(F)F.O=C(O)C(F)(F)F.O=C(O)C(F)(F)F.O=C(O)c1c(-c2cncnc2)ncc2c1CCN(Cc1cccnc1)C2,,-22.43
COc1ccccc1CCN1CCCC(CN(C)Cc2c[nH]c(C)n2)C1 (stereo not drawn),9.173,
CO[C@@H]1CCN(C(=O)c2ccccn2)[C@H]1Cc1ccccc1.O=C(O)C(F)(F)F,,3.29
Cc1cccc(OCc2nnc(SCC3CCCN(C)C3)o2)c1 (stereo not drawn),,-11.54
O=C1CN(C(=O)[C@H]2CC[C@]3(CC2)CNC(=O)c2ccccc2O3)CCN1,,-6.646
COCCNC(=O)c1cc2c(c3ccccc3n2C)n1C(=O)N(C)C,28.71,
CC(C)(C)C1CC(=O)Nc2c1cnn2Cc1ccco1 (stereo not drawn),53.72,
Cn1cc(CCC(=O)N2C[C@H]3CC[C@@H]2CN(Cc2cccnc2)C3)cn1,-23.98,
Cc1ccc(CN2CCCC3(CCN(S(C)(=O)=O)C3)C2)o1.O=C(O)C(F)(F)F (stereo not drawn),16.24,
Cc1ccc(CNC2CCCc3c2cnn3Cc2ccccc2)s1.Cl (stereo not drawn),,15.28
Cc1c[nH]c(CN2CCC3(CCCN(Cc4ccc(F)c(F)c4)C3)C2)n1 (stereo not drawn),12.03,
CC(C)c1nnc2ccc(N3CCCC(C(=O)Nc4nccs4)C3)nn12 (stereo not drawn),-31.38,
O=C1NCC2(CCCN(Cc3ccc(Cl)s3)C2)Oc2ccccc21 (stereo not drawn),12.52,
CN1CCCC1c1cc2cccnc2n1Cc1ccc(F)cc1.Cl (stereo not drawn),,-6.063
Oc1ccc(-c2c(-c3ccccc3)ncn2C[C@H]2CCCN2)cc1,67.04,
Cn1nc(C(=O)NCc2ccccn2)c2c1CCS(=O)(=O)C2,63.28,
Cc1cc(NC2CCc3ncnn3C2)n2ncnc2n1 (stereo not drawn),-36.85,

Structure (SMILES),"Percent Effect (30 µM, 30.03 µM) [%]","Percent Effect (30.3 µM, […]) [%]"
Cc1ccc(CNCc2c[nH]nc2C(C)(C)C)c(OC2CCOC2)c1 (stereo not drawn),-38.61,
N[C@H]1CC[C@@H](n2cc(C(=O)N[C@H]3CCCc4ccccc43)nn2)CC1,-48.79,
COc1cccc(Nc2nc(C3CCCNC3)c3sc(C)c(C)n23)c1.Cl (stereo not drawn),,2.239
COc1cccc(Nc2nc(C3CCCNC3)c3ccccn23)c1.Cl (stereo not drawn),,-1.342
O=C(O)c1ccccc1-c1c(-c2ccccc2)ncn1CC1CCCO1 (stereo not drawn),-42.19,
COc1ccc(CN2CCc3nnc(COCCN(C)C)n3CC2)cc1.O=C(O)C(F)(F)F.O=C(O)C(F)(F)F,,-2.661
O=C(CC1CC1)N1CC[C@H]2[C@@H]1CCC(=O)N2Cc1ccncc1.O=C(O)C(F)(F)F,-15.55,
CC1=N[C@@]2(CC[C@@H]3CN(Cc4ccccc4F)C[C@@H]32)C(=O)N1CC1CC1.O=C(O)C(F)(F)F,55.44,
CCc1nc2ccccc2c(=O)n1CC1(O)CCN(C(=O)C2CC2)CC1.Cl,,5.264
NC(=O)C1CN(C(=O)Nc2cc(Cl)cc(Cl)c2)CCO1 (stereo not drawn),103.3,
Cc1ncc(CN2CCCC(O)(c3ccc(F)cc3)CC2)n1C.O=C(O)CC(O)(CC(=O)O)C(=O)O (stereo not drawn),,5.795
COc1cccc(-c2nc(C)c(C(=O)N[C@@H](CCSC)C(=O)O)s2)c1,-41.8,
COCC1CN(Cc2ccoc2)Cc2nn(C)cc21.O=C(O)C(F)(F)F (stereo not drawn),26.18,
COCCNc1cc(C2CCCNC2)ccn1.Cl (stereo not drawn),,9.179
Cc1cc(C)cc(OCC(O)CN2CCN(c3nccs3)CC2)c1 (stereo not drawn),-27.85,
Cc1nccn1CCC1CCNCC1.Cl.Cl,,-19.74
COc1cccc(OC)c1CN1CC(=O)N(c2ccc(C)cc2)CC1C (stereo not drawn),102.6,
Cc1ccc(C(=O)N2CCOCC2C(N)=O)c(F)c1 (stereo not drawn),-8.01,
CCOC(=O)C1CCCCN1Cc1c[nH]nc1-c1cc2ccccc2o1 (stereo not drawn),,58.53
O=C(NCc1cnn(-c2ccc(F)cc2F)c1)C1CCCO1 (stereo not drawn),6.462,
O=C(O)C(F)(F)F.O=S(=O)(c1cccs1)N1CCCC2(COCCN(c3cccnc3)C2)C1 (stereo not drawn),,53.4
CCOC(=O)C1CC2(CCCCC2)N2CCC(=O)N12 (stereo not drawn),,-30.31
CN(C)c1nc(N)nc(CN2CCCC2c2ccsc2)n1 (stereo not drawn),-20.26,
COc1cc(C)c(S(=O)(=O)NCc2cccnc2N(C)C)c(C)c1,,6.422
